The list is not random: actives were taken first. Their share in the collection is about 0.85%.
IDH1 R132H inh – qHTS for Inhibitors of mutant isocitrate dehydrogenase 1 (IDH1): qHTS; IDH1-R132H enzyme, NADPH consumption, diaphorase/resazurin fluorescence; Potency, µM (series often up to 76.6 µM), without a hit: top-dose activity change, negative = inhibition, usual class: inhibitors; hit rate 0.093% among 390,000; also: potency is read from the fitted curve at half-maximal effect; % is scaled to controls: 0 for no effect and ±100 for the full control effect; nearly all actives have a fitted effect of over 65% in size
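IDH1-R132H (0.5 ug/mL) preincubated 30 min with compound, then NADPH (0.016 mM) and alpha-KG (2 mM) added; 80 min at RT, pH 7.5. Remaining NADPH coupled via diaphorase/resazurin to fluorescence (540/590 nm); concentration-response curves normalized to no-enzyme control.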
GLS inh – qHTS for Inhibitors of Glutaminase (GLS); Glutaminase kidney isoform, mitochondrial (Homo sapiens), O94925; GLS enzymatic activity, qHTS titration; Potency, µM (titrated, usually from 45.5 µM), inactives show at the top dose activity change, negative = inhibition, usual class: inhibitors; hit rate 0.21% among 410,000; AID 624170, 2012; also: potency is read from the fitted curve at half-maximal effect; % is scaled to controls: 0 for no effect and ±100 for the full control effect
Target sequence (O94925 whole entry, looked up, canonical isoform): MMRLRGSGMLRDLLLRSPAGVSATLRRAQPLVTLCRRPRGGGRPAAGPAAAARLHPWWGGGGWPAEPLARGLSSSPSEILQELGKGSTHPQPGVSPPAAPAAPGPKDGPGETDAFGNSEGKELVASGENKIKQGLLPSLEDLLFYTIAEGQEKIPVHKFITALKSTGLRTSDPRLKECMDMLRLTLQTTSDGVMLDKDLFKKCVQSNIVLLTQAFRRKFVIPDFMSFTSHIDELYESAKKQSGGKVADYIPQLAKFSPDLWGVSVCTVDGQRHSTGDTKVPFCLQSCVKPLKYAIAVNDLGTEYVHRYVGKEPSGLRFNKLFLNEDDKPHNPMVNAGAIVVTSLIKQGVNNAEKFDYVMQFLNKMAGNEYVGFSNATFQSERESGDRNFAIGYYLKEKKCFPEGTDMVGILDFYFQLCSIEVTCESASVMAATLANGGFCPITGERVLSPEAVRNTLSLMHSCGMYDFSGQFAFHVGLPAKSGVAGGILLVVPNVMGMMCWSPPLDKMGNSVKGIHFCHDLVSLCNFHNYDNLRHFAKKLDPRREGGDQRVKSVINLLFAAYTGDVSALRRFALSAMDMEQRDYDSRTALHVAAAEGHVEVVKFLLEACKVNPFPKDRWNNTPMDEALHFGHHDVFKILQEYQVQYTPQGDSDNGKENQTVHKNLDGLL
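Compounds were pin-transferred onto hKGA, after which L-glutamine (1 mM solution) and a detection mix of glutamate oxidase, HRP and Amplex Red were added. Initial and 30 min RT fluorescence reads were collected.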
pAkt inh – HTS Assay for Inhibitors of Akt Phophorylation: Primary Screen; hit rate 0.32% among 360,000; Neuro2A IGF-stimulated pAkt S473 HTRF, 20 min; active compounds read low; activity change, % for hits at 50 µM; AID 651550, 2012; in the data active = activity change below about -80%; inconclusive = mostly about -51% to -80%; also: % is scaled to controls: 0 for no effect and ±100 for the full control effect
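Neuro2A cells (4,500/well, DMEM with 0.5% FBS) were treated with compound at a single 50 µM final concentration, stimulated with 6 nM IGF for 20 min at 37 °C, and lysed. Phospho-Akt Ser473 was read by HTRF as 665/615 ratio ×10^4.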
CCT chaperon mod – High-Throughput Screening for Modulators of Cytosolic Chaperonin Activity; purified chaperonin ATPase assay, HTRF ADP detection, 30 min; activity change, % (test concentration not listed), hits read low; hit rate 0.3% among 360,000; in the data active = activity change below about -30%; also: % is scaled to controls: 0 for no effect and ±100 for the full control effect
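ATPase activity: ADP formed was measured by HTRF Transcreener (665/615 nm ratio) after 30 min at 37 deg C with 10 uM ATP. Compounds screened at one 76 uM concentration against 40 or 20 nM TRiC in Tris pH 7.4/KCl/MgCl2/DTT buffer.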
Mm-Cpn inhibitor – Inhibitors of TCP-1 ring complex (TRiC) of Methanococcus maripaludis (MmCpn): qHTS | Chaperonin Mm-Cpn (Methanococcus maripaludis) | purified Mm-Cpn ATPase, ADP Transcreener TR-FRET | hit rate 0.031% among 330,000 | AID 504842, 2011 | Potency, µM (highest dose often 76.9 µM), inactives show top-dose activity, negative = inhibition, actives largely listed as inhibitors; also: potency is read from the fitted curve at half-maximal effect; % is scaled to controls: 0 for no effect and ±100 for the full control effect; nearly all actives have a fitted effect of over 80% in size
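Inhibition of chaperonin ATP hydrolysis is measured as reduced ADP production, detected by competitive TR-FRET in which signal falls with ADP. Final enzyme 25 nM and ATP 10 uM, reacted 30 min at 37°C.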
Glioma ERSR ind – qHTS for Inducers of the Endoplasmic Reticulum Stress Response (ERSR) in Human Glioma: qHTS. U87-MG GRP78 promoter luciferase reporter, 16 h. Potency, µM, without a hit: at the highest dose activation, most hits filed as activators. hit rate 0.02% among 420,000. AID 602332, 2012; also: potency is read from the fitted curve at half-maximal effect; series mostly up to about 76 µM; % of control where 0% means no effect; nearly all actives have a fitted effect of over 35% in size
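Stably transfected U87-MG glioma cells carrying a GRP78-based luciferase sensor; 16 h compound incubation. Luminescence end-point read 10 min after Bright-Glo addition at room temperature.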
IDH1 autofl – qHTS for Inhibitors of mutant isocitrate dehydrogenase 1 (IDH1): Cherrypicks Autofluorescence Interference. shares compounds with IDH1 R132H inh. Resorufin detection reagent fluorescence interference, cell-free. inhibition of signal, % at 51.2 µM. 750 tested, under 10 active. AID 623980, 2012;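 also: 0% = wells with normal resorufin and full inhibition = wells lacking resorufin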
WT IDH1 inh – qHTS for Inhibitors of mutant isocitrate dehydrogenase 1 (IDH1): Cherrypicks in WT IDH1; shares compounds with IDH1 R132H inh; WT IDH1 enzyme, NADPH diaphorase/resazurin fluorescence; Potency, µM (titrated, usually from 115 µM), without a hit: at the top dose activity change, negative = inhibition, usual class: inhibitors; hit rate 9% among 750;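 also: potency is read from the fitted curve at half-maximal effect; 0% = full WT IDH1 enzyme control and full inhibition = no enzyme wells; nearly all actives have a fitted effect of over 55% in size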
IDH1 R132H conf – qHTS for Inhibitors of mutant isocitrate dehydrogenase 1 (IDH1): Confirmation of Cherrypicks. shares compounds with IDH1 R132H inh. IDH1 R132H enzyme, NADPH diaphorase/resazurin fluorescence. Potency, µM (doses to about 76.6 µM), without a hit: at the highest dose activity change, negative = inhibition, usual class: inhibitors. hit rate 83% among 750; also: potency is read from the fitted curve at half-maximal effect; nearly all actives have a fitted effect of over 50% in size
Active calls of the source: *. Unless noted, calls follow the shape of the dose curve; as a rule, active = well fitted curve in the direction sought with a large enough effect; inconclusive = small, poorly fitted or top-dose-only effect, or another doubt; inactive = no such curve, though single readings can be large; an effect the other way counts as inactive or inconclusive.

Results for Cc1ccc(S(=O)(=O)Oc2ccc3c(c2)O/C(=C\c2cccnc2)C3=O)cc1 ?
IDH1 R132H inh: inconclusive; GLS inh: 2.1%; pAkt inh: inactive; CCT chaperon mod: -0.1; Mm-Cpn inhibitor: -0.8%; Glioma ERSR ind: -1.4%; IDH1 autofl: -9.7; WT IDH1 inh: -2.8%; IDH1 R132H conf: 25.1µM*

What do the screens show for `O=c1[nH]c(CN2CCN(CCO)CC2)nc2ccccc12`?
IDH1 R132H inh: 1.1%; GLS inh: 6.0%; CCT chaperon mod: -1.5; Mm-Cpn inhibitor: 0.6%; Glioma ERSR ind: -0.2%

What do the screens show for `O=S(=O)(c1ccc(NC(=S)N/N=C/c2ccc(Oc3ccccc3)cc2)cc1)N1CCOCC1`?
IDH1 R132H inh: inconclusive; GLS inh: 2.7%; pAkt inh: inactive; CCT chaperon mod: -2.3; Mm-Cpn inhibitor: -0.4%; Glioma ERSR ind: -4.8%; IDH1 autofl: -1.1; WT IDH1 inh: -4.6%; IDH1 R132H conf: -21.8%

How did Cc1ccccc1C(C(=O)NCc1ccco1)N(CC1CCCO1)C(=O)Cn1nnc2ccccc21 (configuration not stated) do in these assays?
IDH1 R132H inh: inconclusive; GLS inh: 7.0%; pAkt inh: inactive; CCT chaperon mod: 2.4; Mm-Cpn inhibitor: 1.6%; Glioma ERSR ind: -4.9%; IDH1 autofl: -0.8; WT IDH1 inh: 0.9%; IDH1 R132H conf: 39.8µM*

What do the screens show for `CC(C)N1CC=C2C(C#N)=C(N)C(C#N)(C#N)C(c3ccccc3)C2C1` (configuration not stated)?
IDH1 R132H inh: inconclusive; GLS inh: -29.9%; pAkt inh: inactive; CCT chaperon mod: -1.1; Mm-Cpn inhibitor: -3.2%; Glioma ERSR ind: -9.3%

Results for COc1cccc(CN2C(=O)NC(C)(C3CCN(Cc4cc(Cl)ccc4O)CC3)C2=O)c1OC (configuration not stated) ?
Glioma ERSR ind: -3.8%

How did COc1ccc(N(C(=O)/C=C/C(=O)Nc2cc(C)on2)C(C(=O)NC2CCCC2)c2ccccc2C)cc1 (configuration not stated) do in these assays?
IDH1 R132H inh: inconclusive; GLS inh: -9.4%; pAkt inh: inactive; CCT chaperon mod: 0.2; Mm-Cpn inhibitor: -25.9%; Glioma ERSR ind: -6.7%; IDH1 autofl: -11.5; WT IDH1 inh: 6.1%; IDH1 R132H conf: 35.5µM*

What do the screens show for `CC(C)OC(=O)CSc1nc(N2CCOCC2)c2c(c1C#N)CC(C)(C)OC2`?
IDH1 R132H inh: inconclusive; GLS inh: -0.5%; pAkt inh: inactive; CCT chaperon mod: 1.0; Mm-Cpn inhibitor: 1.2%; Glioma ERSR ind: -1.4%; IDH1 autofl: -6.5; WT IDH1 inh: 4.6%; IDH1 R132H conf: 35.5µM*

What do the screens show for `Cc1c(/C=N/NC(=O)c2cc(=O)[nH]c(=O)[nH]2)c2ccccn2c1C(=O)c1ccccc1`?
IDH1 R132H inh: inconclusive; GLS inh: 5.6%; pAkt inh: inactive; CCT chaperon mod: -0.3; Mm-Cpn inhibitor: -0.2%; Glioma ERSR ind: -1.7%; IDH1 autofl: -2.0; WT IDH1 inh: inconclusive; IDH1 R132H conf: 14.1µM*

How did O=C(NC1CCCCC1)C(c1ccccc1F)N(Cc1ccco1)C(=O)Cn1nnc2ccccc21 (configuration not stated) do in these assays?
IDH1 R132H inh: inconclusive; GLS inh: -7.4%; CCT chaperon mod: 0.2; Mm-Cpn inhibitor: 0.0%; Glioma ERSR ind: -3.7%; IDH1 autofl: 0.5; WT IDH1 inh: 9.1%; IDH1 R132H conf: 11.2µM*

Results for COc1cc(OC)c(NC(=O)c2cnn(-c3ccccc3)c2-n2cccc2)cc1Cl ?
IDH1 R132H inh: 39.8µM*; GLS inh: -17.0%; Glioma ERSR ind: -2.0%; IDH1 autofl: -7.6; WT IDH1 inh: -2.4%; IDH1 R132H conf: 7.08µM*

How did CN(C)Cc1c(C(=O)N/N=C/c2ccccc2OCc2c(F)cccc2Cl)nnn1-c1nonc1N do in these assays?
IDH1 R132H inh: 36.9µM*; GLS inh: -2.5%; pAkt inh: inactive; CCT chaperon mod: -0.9; Mm-Cpn inhibitor: -0.3%; Glioma ERSR ind: -2.3%; IDH1 autofl: -4.1; WT IDH1 inh: -0.3%; IDH1 R132H conf: 7.08µM*

How did COc1cc(/C=C/CN2CCOc3ccc(C(O)c4cccnc4)cc3C2)ccc1O (configuration not stated) do in these assays?
Glioma ERSR ind: -2.1%

Results for CC(C)(CNC(=O)c1cnn(-c2nccc(-c3cccs3)n2)c1C1CC1)N1CCOCC1 ?
Glioma ERSR ind: -3.1%

How did c1ccc(C2=Nn3c(nnc3-c3cc(-c4ccccc4)n[nH]3)SC2)cc1 do in these assays?
IDH1 R132H inh: inconclusive; GLS inh: -9.5%; pAkt inh: inactive; CCT chaperon mod: 0.8; Mm-Cpn inhibitor: -1.1%; Glioma ERSR ind: -1.5%; IDH1 autofl: -13.3; WT IDH1 inh: inconclusive; IDH1 R132H conf: 20µM*

How did N#Cc1ccc2c(=O)n(-c3ccccc3)sc2c1 do in these assays?
IDH1 R132H inh: -6.1%; GLS inh: inconclusive; pAkt inh: inactive; CCT chaperon mod: 0.8; Glioma ERSR ind: -2.2%

Results for O=C(c1cccnc1)N1CCc2ccccc21 ?
IDH1 R132H inh: -1.1%; GLS inh: 5.4%; pAkt inh: inactive; CCT chaperon mod: 0.5; Mm-Cpn inhibitor: -4.4%; Glioma ERSR ind: -3.1%

How did Nc1ccc(-c2nc3ccccc3s2)cn1 do in these assays?
IDH1 R132H inh: -8.4%; GLS inh: 6.7%; pAkt inh: inactive; CCT chaperon mod: -0.7; Mm-Cpn inhibitor: inconclusive; Glioma ERSR ind: -3.7%

How did COc1cc(N(C(=O)Cc2cccs2)C(C(=O)NC2CCCCC2)c2ccc(C)cc2)ccc1-n1cnnn1 (configuration not stated) do in these assays?
IDH1 R132H inh: 23.3µM*; GLS inh: 3.8%; pAkt inh: inactive; CCT chaperon mod: 0.9; Mm-Cpn inhibitor: 1.7%; Glioma ERSR ind: -3.9%; IDH1 autofl: -5.6; WT IDH1 inh: 0.2%; IDH1 R132H conf: 7.08µM*
